Assay outcomes from PubChem BioAssay.
In the library only some 4.7% were active in any assay of this set; here they are far more common.
ALR inh = inhibitors of human ALR sulfhydryl oxidase, primary screen, biochemical, H2O2 detection, HRP-luminol luminescence, single point. FAD-linked sulfhydryl oxidase ALR (Homo sapiens), P55789. purified ALR, DTT oxidation. inhibition, % (no concentration beside the values). actives 3.8% (n = 290,000). AID 485317, 2010;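 active = mean replicate inhibition above about 79%, with every replicate also reaching it, limit read from the data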
Efflux pump mplx = inhibitors of Candida efflux pumps in yeast, primary screen, S. cerevisiae, Nile Red, multiplex. inhibition, % at 10 µM. AID 485275, 2010. S. cerevisiae Candida pump triplex. actives 0.44% (n = 330,000);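 active = plate passing quality check with inhibition over a set limit, or well fluorescence over plate mean plus 4 SD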;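 note: Nile Red retained in pooled yeast measured as flow cytometry median fluorescence; higher means more Nile Red kept so more efflux inhibition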
MLLE-PAM2 inh = inhibitors of PABP1 MLLE–PAM2 peptide binding, primary screen, biochemical, fluorescence polarization, FITC-PAM2, GST-MLLE; inhibition, % at 20 µM; Polyadenylate-binding protein 1 (Homo sapiens), P11940; actives 0.36% (n = 360,000); in the data active = inhibition above about 35%, passing the limit was not always enough
SUMO HTRF inh = inhibitors of in vitro SUMOylation cascade, primary screen, biochemical, HTRF, uHTS; SUMO-conjugating enzyme UBC9 (Homo sapiens), P63279; HTRF SUMOylation assay, SAE1/SAE2 + UBC9; inhibition, % at 35 µM; actives 0.36% (n = 290,000); in the data active = inhibition above about 50%, passing the limit was not always enough
Target sequence (P63279 whole entry, looked up): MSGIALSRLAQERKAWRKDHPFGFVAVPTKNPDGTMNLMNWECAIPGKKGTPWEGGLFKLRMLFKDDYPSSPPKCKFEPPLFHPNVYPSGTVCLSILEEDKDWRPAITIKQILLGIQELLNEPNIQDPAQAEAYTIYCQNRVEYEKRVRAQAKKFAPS
PABP FP inh = PABP poly(A) RNA binding inhibitors, primary screen, biochemical, fluorescence polarization, uHTS | inhibition, % at 35 µM | actives 1% (n = 290,000) | Polyadenylate-binding protein 1 (Homo sapiens), P11940;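 note: calls also rest on retests at 20 µM and on dose response follow-up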
eIF4H inh = human eIF4H binding inhibitors, primary screen, translation initiation inhibitor project, biochemical, uHTS, fluorescence polarization; Eukaryotic translation initiation factor 4H (Homo sapiens), Q15056; eIF4H fluorescence polarization binding assay; inhibition, % at 35 µM; actives 0.94% (n = 290,000); AID 2012, 2009;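 note: calls also rest on retests at 20 µM and on dose response follow-up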
Numbers stand for hits; n = inactive; u = inconclusive; x = not tested or not shown; + = active, no number; ! = a repeat was not active. Unless noted, the rule behind the calls is not given here.

SMILES | ALR inh | Efflux pump mplx | MLLE-PAM2 inh | SUMO HTRF inh | PABP FP inh | eIF4H inh
CN1Cc2c(N)cccc2C(c2ccccc2)C1 (configuration not stated) | n | n | 80! | n | n | u
CSc1ccc(C(=O)/C=C/c2ccc(N)cc2)cc1 | 97 | n | n | n | n | n
Cc1cccnc1NC1(C(F)(F)F)N=C2SCCN2C1=O (configuration not stated) | n | n | n | n | n | n
Cc1cc(OC(C)C(=O)NCC(O)c2ccccc2)c2c(C)cc(=O)oc2c1 (configuration not stated) | n | n | n | n | n | n
COc1ccc(NC(=O)CSCC(=O)Nc2cc(Cl)ccc2N2CCCC2)cc1 | 98.6 | n | n | n | n | n
O=C1CCCC2=C1C(c1ccco1)Nc1ccc(C(=O)c3ccccc3)cc1N2 (configuration not stated) | n | n | n | n | 53 | 82
COc1ccc(-c2nc(=S)[nH][nH]2)cc1OC | 100 | n | n | n | n | n
O=C1CSC(=S)N1c1cccc(O)c1 | n | n | n | n | n | n
Cc1cccc[n+]1CC(=O)N1c2ccccc2Sc2ccccc21 | n | n | n | n | n | n
CCOc1cc(CNc2ccccc2SC)ccc1O | 80.3 | n | x | n | n | n
O=C(CSc1nnc(CNC(=O)c2ccccc2)o1)Nc1ccc2c(c1)OCCO2 | 98.4 | n | n | n | n | n
COc1cccc(/C=C/C(=O)c2c(O)cc(C)oc2=O)c1O | n | n | n | n | n | n
O=C1N/C(=C/c2cccs2)C(=O)N1Cc1ccccc1F | n | n | n | n | n | n
Cc1cc(-c2nnc3n2N=C(c2ccc(-c4ccccc4)cc2)CS3)n[nH]1 | n | n | n | n | n | n
Cc1cc(NS(=O)(=O)c2ccc(NC(=O)c3cc4c(=O)n5ccccc5nc4s3)cc2)nc(C)n1 | x | x | n | n | + | n
CCC1(C)OC(=O)NN(c2ccc(C)cc2)C1(C)O (configuration not stated) | 95.2 | n | n | n | n | n
CO/C=C\C=C/c1nnn(-c2ccc(Cl)cc2)n1 | n | n | n | n | n | n
O=C(N/N=C/c1cccn1-c1cccc(C(=O)O)c1)Nc1ccccc1 | 97.2 | n | n | n | + | u
Cc1ccc(NC2OC(C(O)CO)C(O)C2O)cc1[N+](=O)[O-] (configuration not stated) | n | n | n | n | n | 93
O=C(Nc1ccccc1)SC1CCCCC1 | x | x | n | x | x | x
CCc1ccc(S(=O)(=O)NC(=S)NC2CCCCC2)cc1 | n | n | 42.8 | n | n | n
CCCN1CCc2[nH]c(=S)[nH]c(=O)c2C1 | n | n | 46.9 | n | n | n
CC(C)(C)c1ccc(/C([O-])=C(/C(=S)NCc2ccco2)[n+]2ccccc2)cc1 | n | n | x | n | 59.6 | 31.8
CCOc1cc(/C=N\NC(=O)CC(=O)NCCc2ccccc2)ccc1O | 99 | n | n | n | n | n
COCCn1c(SCC(=O)Nc2ccc3c(c2)OCCO3)nc2c(c1=O)SC(C)C2 (configuration not stated) | 99 | n | n | n | n | n
O=C1c2ccccc2-c2cccnc21 | x | n | n | n | n | n
CC(C)CN(C(=O)c1cccc(Cl)c1)c1c(N)n(Cc2ccccc2)c(=O)[nH]c1=O | n | n | n | x | x | x
CCCCc1c(C)nc2ccc(C)cc2c1SCCC(=O)O | n | n | n | n | n | n
